High-throughput results deposited in PubChem BioAssay by National Center for Advancing Translational Sciences (NCATS).
Only a selection was taken, and hits are over-represented in it overall.
G9a inh: inhibitors of human histone lysine methyltransferase G9a. G9a H3K9 monomethylation, AlphaScreen, 2 h. actives 8.8% (n = 350,000). Q96KQ7. Potency, µM (series often up to 102 µM), for the others: at the highest dose activity, negative = inhibition, most hits filed as inhibitors. AID 504332; also: % is scaled to controls: 0 for no effect and ±100 for the full control effect; nearly all actives have a fitted effect of over 75% in size
Target sequence (Q96KQ7 913-1193 limits assumed): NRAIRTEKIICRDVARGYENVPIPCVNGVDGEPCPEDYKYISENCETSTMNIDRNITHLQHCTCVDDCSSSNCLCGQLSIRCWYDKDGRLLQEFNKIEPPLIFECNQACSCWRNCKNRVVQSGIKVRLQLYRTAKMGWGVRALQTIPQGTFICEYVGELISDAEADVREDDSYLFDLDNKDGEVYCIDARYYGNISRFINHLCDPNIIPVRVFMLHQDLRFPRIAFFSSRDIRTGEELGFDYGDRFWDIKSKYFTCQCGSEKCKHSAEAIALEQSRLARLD
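Methyltransferase reactions run at room temperature for 2 h (20 nM enzyme, 500 nM biotin-H3K9 peptide, 20 uM SAM) after a 15 min compound preincubation; product detected by AlphaScreen beads and anti-H3K9me1 antibody.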
Sfp PPTase inh: blocks B. subtilis Sfp PPTase activity; Q9F4F7; Biochemical Sfp PPTase activity, qHTS; Potency, µM, without a hit: largest response in the series, negative = inhibition, usual class: inhibitors; actives 3.5% (n = 310,000);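 also: the enzyme is Sfp with the accession as filed and its product quenches rhodamine fluorescence; 0% = enzyme reaction without inhibitor and -100% = no enzyme wells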
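Reaction rates are the 30-min fluorescence difference (ex 525, em 598 nm) in wells containing 15 nM Sfp, 5 uM rhodamine-CoA and 12.5 uM BHQ-2-YbbR at pH 7.6 with 10 mM MgCl2.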
VDR inhibitor: vitamin D3 receptor (human) inhibition | P11473 | VDR-SRC2-3 peptide fluorescence polarization, 2 h | Potency, µM, for the others: max response, negative = inhibition, hits mostly inhibitors | actives 0.93% (n = 400,000); also: % is scaled to controls: 0 for no effect and ±100 for the full control effect
Target sequence (P11473 whole entry, looked up): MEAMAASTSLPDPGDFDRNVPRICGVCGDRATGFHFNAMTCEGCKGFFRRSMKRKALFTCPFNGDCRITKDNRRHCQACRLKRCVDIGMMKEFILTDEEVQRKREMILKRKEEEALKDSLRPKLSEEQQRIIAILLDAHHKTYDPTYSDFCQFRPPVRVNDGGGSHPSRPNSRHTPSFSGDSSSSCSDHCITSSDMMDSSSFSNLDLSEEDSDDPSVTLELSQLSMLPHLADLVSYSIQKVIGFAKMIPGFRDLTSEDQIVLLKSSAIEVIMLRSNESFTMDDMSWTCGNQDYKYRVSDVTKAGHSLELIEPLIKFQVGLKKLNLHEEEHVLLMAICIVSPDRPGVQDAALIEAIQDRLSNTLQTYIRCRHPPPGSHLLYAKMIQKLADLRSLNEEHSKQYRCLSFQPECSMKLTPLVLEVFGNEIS
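VDR–SRC2-3 interaction, FP format. Cmpds 23 nl via pintool, brief spin, 2 h ambient incubation.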
ALOX12 inh: ALOX12 (human) lipoxygenase inhibition; purified 12hLO, xylenol orange hydroperoxide absorbance; AID 1671190; actives 1.1% (n = 580,000); P18054; Potency, µM (top dose mostly 108 µM), without a hit: at the top dose activity change, negative = inhibition, usual class: inhibitors; also: % is scaled to controls: 0 for no effect and ±100 for the full control effect
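Purified human 12hLO at 150 nM in 25 mM Hepes, 0.01% Triton X-100, pH 7.0, preincubated 15 min at room temperature with compound. Reaction started with 40 uM arachidonic acid, 30 min at room temperature. Hydroperoxide measured by Fe-xylenol orange, 573/405 nm absorbance ratio.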
Glioma ERSR ind: ER stress response induction in glioma. U87-MG GRP78 promoter luciferase reporter, 16 h. Potency, µM, inactives show top-dose activation, actives largely listed as activators. actives 0.02% (n = 420,000). AID 602332; also: series mostly up to about 76 µM; % of control where 0% means no effect; nearly all actives have a fitted effect of over 35% in size
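Stably transfected U87-MG human glioma cells carrying a GRP78-based luminescent sensor were seeded at 1000 cells/well, pin-dosed with compounds and incubated 16 h. Luciferase reagent was then added, and end-point luminescence was read after 10 min at room temperature.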
Numbers without * were called inactive; ? = inconclusive; / = no result given; [ ] = another dose, or the depositor's remark. Calls follow the shape of the dose curve; as a rule, active = well fitted curve in the direction sought with a large enough effect; inconclusive = small, poorly fitted or top-dose-only effect, or another doubt; inactive = no such curve, though single readings can be large; an effect the other way counts as inactive or inconclusive. Potency is read from the fitted curve at half-maximal effect.

SMILES | G9a inh | Sfp PPTase inh | VDR inhibitor | ALOX12 inh | Glioma ERSR ind
Cc1cccc(NC(=S)/N=C(\N)Nc2nc(C)c3ccccc3n2)c1 | 0% | 3% | ? | ? | -3%
COCCN(Cc1cc2cc(C)ccc2[nH]c1=O)C(=O)c1cccnc1 | / | / | / | 4% | /
Cn1c(Cn2c3ccccc3c3ccccc32)n[nH]c1=S | 7.9µM* | 12% | -1% | -63% | -1%
CC(=O)SC(C[N+](=O)[O-])c1cn(C(C)=O)c2ccccc12 (configuration not stated) | 2.8µM* | 10µM* | 45µM* | ? | -13%
COc1ccc(C(=O)N2CCC3(CC2)NC(=O)N(Cc2ccc(F)cc2)C3=O)cc1F | / | / | / | -11% | /
COC(=O)c1ccccc1NC(=O)CNc1cc(Cl)ccc1N1CCOCC1 | 45µM* | ? | 30% | -21% | -1%
COc1ccc(S(=O)(=O)CCC(=O)Nc2ccc(OC)cc2OC)cc1 | 10µM* | 1% | 5% | ? | -4%
CCOC(=O)c1c(C)oc2c1c(CN1CCN(C(=O)OCC)CC1)c(O)c1ccccc12 | 3.2µM* | -21% | 50µM* | ? | 4%
O=C(O)/C=C/C(=O)NCc1csc2ccccc12 | / | -1% | -11% | 25µM* | -4%
CSc1nc2ccc(Nc3nc(N4CCOCC4)nc(N4CCOCC4)n3)cc2s1 | 16µM* | -16% | -4% | 0% | 3%
O=C(Nc1cccc(Cl)c1)C1Sc2nnc(-c3ccccc3)n2NC12CCCCC2 (configuration not stated) | / | / | / | 45% | /
COCCCn1c(=O)/c(=C\c2ccccc2OC(C)C)s/c1=C(/C#N)C(=O)Nc1ccc(C(=O)O)cc1 | 45µM* | -25% | 9% | 1% | 2%
Cc1ccc(CNC(=S)Nc2ccccc2Cl)cc1 | / | / | / | 45µM* | /
CCCN1C(=O)/C(=C2\SC(N3CCCCC3)=NC2=O)c2ccccc21 | 22µM* | ? | -10% | -15% | 15%
COc1ccc(NC(=O)C/C(C)=N/NC(=O)C(=O)Nc2cccc(Cl)c2C)c(OC)c1 | 56µM* | 15% | 4% | 0% | -2%
COC(=O)c1cnc(N2CCN(c3ccccc3)CC2)c2ccccc12 | / | / | / | 23% | /
COc1ccc2c(C)nc(N/C(N)=N/S(=O)(=O)c3ccc(C)cc3)nc2c1 | 12% | 13% | -8% | -15% | -2%
Cc1ccc(-c2nc(N3CCOCC3)sc2C(=O)N2CCCCC2)cc1 | -7% | 18% | ? | -9% | -2%
COc1ccc(-n2nc(C(=O)NCC(=O)NCCCN3CCC(C)CC3)c3ccccc3c2=O)cc1Cl | -10% | 21% | 7% | -25% | -5%
S=C(NCCCCCCNC(=S)Nc1cccc(Cl)c1)Nc1cccc(Cl)c1 | / | / | / | 16µM* | /
O=c1[nH]c(=O)c2nnc(N/N=C\c3ccc(O)cc3)nc2[nH]1 | 11µM* | ? | -11% | -6% | 4%
NC(=O)COc1ccccc1 | 25%[59 µM] | 6% | -17% | 0% | 4%
Oc1ccc(-c2csc(-c3ccccc3)n2)cc1O | ? | 56µM* | 13% | 7.1µM* | ?
CCc1cccc(NC(=O)C2CCc3ncc(-c4ccsc4)n3C2)c1 (configuration not stated) | / | / | / | 78% | /
O=C(CN1CCN(Cc2ccc3c(c2)OCO3)CC1)Nc1ccc(F)cc1 | 3%[59 µM] | 3% | 9% | -21% | 2%
SMILES | G9a inh | Sfp PPTase inh | VDR inhibitor | ALOX12 inh | Glioma ERSR ind
COc1ccc(N2CC(c3nc(-c4ccccn4)no3)CC2=O)cc1OC (configuration not stated) | / | / | / | 7% | /
CCCCCCCOc1ccc(-c2ccc(C3CCC(CC)CC3)cn2)cc1F (configuration not stated) | / | / | / | 13% | /
Cc1ccc2nc(COc3ccc(F)cc3)[nH]c2c1 | / | / | / | 37% | /
COc1cc(NC2c3ccccc3C(=O)N2Cc2ccc3c(c2)OCO3)cc(OC)c1OC (configuration not stated) | ? | 8% | -15% | ? | -2%
Cc1cccc(Nc2ncnc3c2cnn3Cc2ccccc2)c1 | 50µM* | -11% | -12% | ? | 2%
O=[N+]([O-])c1ccc(-c2nc(C(Cl)Cl)c3ccccc3n2)cc1 | 22µM* | 1% | -2% | ? | -4%
O=C(O)c1ccccc1NSc1ccccc1[N+](=O)[O-] | 28µM* | -14% | -20% | ? | -1%
Cc1ccc(CCC(=O)Nc2ccc(CC(=O)O)cc2)o1 | 56µM* | ? | 79µM* | -6% | -4%
Cc1c(Cl)cccc1NC(=S)NCCc1ccc(C(F)(F)F)cc1 | 83%[59 µM] | -8% | -11% | 40µM* | -9%
Cc1ccc(NC(=O)CSc2nnc(C)c(=O)[nH]2)cc1 | 4%[59 µM] | / | 5% | -6% | -2%
CCN(CCn1cccn1)Cc1c(C(=O)N2CCCCCCC2)nc2ccc(Cl)cn12 | 79µM* | -16% | 14% | -10% | 0%
Cc1cccc(-n2c(-c3csc4ccccc34)n[nH]c2=S)c1 | 1.3µM* | ? | -11% | -22% | 0%
O=C1CS/C(=N/N=C\c2ccn[nH]2)N1 | / | 56µM* | -6% | 169% | -4%
CCSC1=C(C#N)C(c2ccccc2Cl)C(C(=O)c2cccs2)C(O)(C(F)(F)F)N1 (configuration not stated) | 10µM* | 3% | 13% | 9% | -11%
Cc1cc2cc(CN(Cc3ccco3)C(=S)NCC3CCCO3)c(=O)[nH]c2cc1C (configuration not stated) | ? | 50µM* | -7% | ? | -3%
NC(N)=NS(=O)(=O)c1ccc(NC(=S)NC(=O)c2sc3ccccc3c2Cl)cc1 | ? | 56µM* | -13% | -13% | -1%
S=C1NC2=C(CCc3ccccc32)C(c2ccc(Cl)cc2)N1 (configuration not stated) | / | / | / | 28µM* | /
c1ccc(-c2cccc(N3CC4(CCNCC4)C3)c2)cc1 | 1%[12.7 µM] | -7% | ? | ? | -2%
Cc1cccc(NC(=O)c2ccccc2NC(=O)CC23CC4CC(CC(C4)C2)C3)c1 | / | / | / | -2% | /
COCCn1c(C)cc(C(=O)CSc2nc3nc(C)cc(C)n3n2)c1C | ? | -5% | -19% | ? | -3%
O=C(c1cccc(-n2cccc2)c1)N1CCN(S(=O)(=O)c2ccccc2)CC1 | 5%[2.33 µM] | / | -15% | -23% | 0%
CC1Cc2cc(S(=O)(=O)NCCC(=O)NCc3ccco3)ccc2N1C(=O)C1CC1 (configuration not stated) | / | / | / | 19% | /
N#Cc1cccc(NC(=O)c2nn(-c3ccccc3)c(=O)c3ccccc23)c1 | / | / | / | 1% | /
CCN1/C(=C/c2ccc3cc(C)ccc3[n+]2C)Sc2ccc3sccc3c21 | 16µM* | -21% | -1% | 45µM* | -10%
COc1cccc(C(=O)/C(C#N)=C\c2ccccc2C(F)(F)F)c1 | / | / | / | 40µM* | /
COc1ccc(CNc2ncncc2-c2cccnc2)c(OC)c1 | -45%[0.501 µM] | -15% | -10% | ? | -1%
